This note sets out measurements from PubChem BioAssay (EPA / NIEHS).

Active and inactive are the calls of the source. The calls were made as follows: active = hit-call score of the fitted dose curve at least 0.9, where 1 is the maximum; inactive = score below 0.9.

A short description of test [1]: CCTE_Padilla_ZF_Score.Living: CCTE's 144 Hour Post-fertilization zebrafish Assay Score for Viability, Padilla Lab (AID 2284410).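 Also: larval death at 6 dpf judged by absent heartbeat or coagulation.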 The procedure, abridged: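 Wild-type zebrafish embryos were exposed singly from 6–8 hpf in sealed wells of Hanks' solution at 26C, then rinsed at 5 dpf. At 6 dpf, blinded assessors scored mortality (no heartbeat or coagulation) by stereomicroscopy, fitted against DMSO.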

Test [2] can be described thus: CCTE_Padilla_ZF_Score.General: CCTE's 144 Hour Post-fertilization zebrafish Assay Score for General Malformation, Padilla Lab (AID 2284411). The procedure, abridged:
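Wild-type zebrafish embryos were plated singly at 6-8 hpf in 10% Hanks' and exposed in sealed wells at 26C until rinsed on 5 dpf. At 6 dpf two blinded assessors scored mortality, hatching and malformations by stereomicroscopy; gain-of-signal versus DMSO.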

Test [3] is described as follows: CCTE_Padilla_ZF_Score.Tail: CCTE's 144 Hour Post-fertilization zebrafish Assay Score for Tail Malformation, Padilla Lab (AID 2284414). Put shortly:
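Wild-type zebrafish embryos, one per well in 200 uL 10% Hanks', dosed at 6-8 hpf, sealed, and kept at 26 C on a 14:10 h light cycle. Chemical was rinsed out at 5 dpf. Blinded brightfield scoring of tail defects followed at 6 dpf.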

Test [4] can be described thus: CCTE_Padilla_ZF_Score.Blood_pooling: CCTE's 144 Hour Post-fertilization zebrafish Assay Score for Blood Pooling, Padilla Lab (AID 2284415). Put shortly:
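Wild-type outbred zebrafish embryos, one per well in 10% Hanks', exposed from 6–8 hpf in sealed plates at 26C on 14:10 h light:dark, rinsed at 5 dpf. Blinded stereomicroscope scoring of blood pooling at 6 dpf; gain-of-signal versus DMSO.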

The nature of test [5]: CCTE_Padilla_ZF_Score.Any: CCTE's 144 Hour Post-fertilization zebrafish Assay Score for Any Mortality or Malformation, Padilla Lab (AID 2284416). Put shortly:
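Wild-type zebrafish embryos with chorions, one per well in 10% Hanks' from 6–8 hpf, dosed in sealed plates at 26 C, 14:10 h light:dark; rinsed at 5 dpf; blinded scoring at 6 dpf for death or malformation, versus DMSO.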

Turning to `OCC(F)(F)C(F)(F)C(F)(F)C(F)F`, the outcome in test [1], in test [2], in test [3], in test [4] and in test [5] was inactive.

For the compound `OCCCC(F)(F)C(F)(F)C(F)(F)F`, the compound was classed as inactive in test [1], in test [2], in test [3], in test [4] and in test [5].

`FC(F)(F)C(F)(F)C(F)(F)C(F)(F)CCI`: the call in test [1], in test [2], in test [3], in test [4] and in test [5] was inactive.

As for `O=S(=O)(OCCOC(F)(F)F)C(F)(F)F`, the result in test [1], in test [2], in test [3], in test [4] and in test [5] was inactive.

For `O=C(O)C(F)(F)C(F)(F)C(F)(F)C(F)(F)C(F)(F)C(F)(F)C(F)(F)C(F)(F)C(F)(F)C(F)F`, the AC50 (as a rule, the concentration at which the activity in the assay is half-maximal) was 17.5 µM (active) in test [1] and 15 µM (active) in test [5]. Also, the result in test [3] and in test [4] was inactive.

For the compound `OCC(F)(F)C(F)(F)C(F)(F)C(F)(F)C(F)(F)C(F)(F)F`, the AC50 in test [1] is 88 µM (active); in test [4], 93.7 µM (active); in test [5] it was 80.5 µM (active). Moreover, the outcome in test [3] was inactive.

As to `FC(F)(F)C(F)(F)C(F)(F)C(F)(F)C(F)(F)C(F)(F)CC1CO1` (stereo unspecified), the result in test [1], in test [3], in test [4] and in test [5] was inactive.

Regarding `FC(F)(F)C(F)(F)C(F)(F)C(F)(F)C(F)(F)CCI`, the compound was called inactive in test [1], in test [3] and in test [4]. Further, in test [5], the AC50 is 31.9 µM (active).

On to `O=C(O)C(F)(F)C(F)(F)F`, for which the compound was called inactive in test [1], in test [3], in test [4] and in test [5].

Take `OCC(F)(F)C(F)(F)C(F)(F)C(F)(F)C(F)(F)C(F)F`: the call in test [1], in test [3], in test [4] and in test [5] was inactive.

Take `FC(F)(F)C(F)(F)C(F)(F)N(C(F)(F)C(F)(F)C(F)(F)F)C(F)(F)C(F)(F)C(F)(F)F`: the compound was called inactive in test [1], in test [2], in test [3], in test [4] and in test [5].

`FC(F)(F)C(F)(F)C(F)(F)C(F)(F)C(F)(F)C(F)(F)C(F)(F)C(F)(F)F`: the call in test [1], in test [2], in test [3], in test [4] and in test [5] was inactive.

In the case of `C=C(C)C(=O)OCCC(F)(F)C(F)(F)C(F)(F)C(F)(F)C(F)(C(F)(F)F)C(F)(F)F`, the compound was classed as inactive in test [1], in test [2], in test [3], in test [4] and in test [5].

In the case of `Cc1ccc(S(=O)(=O)OCC(F)(F)C(F)(F)C(F)(F)C(F)(F)C(F)(F)C(F)F)cc1`, the compound was called inactive in test [1], in test [3] and in test [4]. For the same compound, the AC50 was 8.85 µM (active) in test [2] and 22.9 µM (active) in test [5].

Take `C=C(C)C(=O)OCC(F)(F)C(F)(F)C(F)(F)F`: the call in test [1], in test [2], in test [3], in test [4] and in test [5] was inactive.

For `FC(F)(F)C(F)(F)C(F)(F)CI`, the compound was classed as inactive in test [1], in test [3], in test [4] and in test [5].

Turning to `O=C(Cl)C(F)(F)C(F)(F)C(F)(F)C(F)(F)C(F)(F)C(F)(F)C(F)(F)C(F)(F)F`, the call in test [1], in test [3] and in test [4] was inactive. Also, the AC50 was 11.4 µM (active) in test [2] and 29.4 µM (active) in test [5].

For `FC(F)(F)C(F)(F)C(F)(F)C(F)(F)C(F)(F)C(F)(F)C(F)(F)I`, the call in test [1], in test [3] and in test [4] was inactive. Further, in test [5], the AC50 was 12.4 µM (active).

With `O=C(CC(=O)C(F)(F)C(F)(F)F)C(F)(F)F`, the compound was classed as inactive in test [1], in test [3], in test [4] and in test [5].

As for `O=C(O)C=C(C(F)(F)F)C(F)(F)F`, the compound was called inactive in test [1], in test [2], in test [3], in test [4] and in test [5].

As to `O=C(O)C(F)(OC(F)(F)C(F)(OC(F)(F)C(F)(F)C(F)(F)F)C(F)(F)F)C(F)(F)F` (stereo unspecified), the compound was classed as inactive in test [1], in test [3], in test [4] and in test [5].

On to `N=C(N)C(F)(F)C(F)(F)C(F)(F)C(F)(F)C(F)(F)C(F)(F)C(F)(F)F`, for which the AC50 in test [1] and in test [5] was 22.2 µM (active) throughout. Further, the call in test [2], in test [3] and in test [4] was inactive.

In the case of `O=S(=O)(O)C(F)(F)C(F)(F)C(F)(F)C(F)(F)C(F)(F)C(F)(F)C(F)(F)F`, the AC50 in test [1] was 71 µM (active); in test [2], 16.6 µM (active); in test [3], 31.2 µM (active); in test [4], 63.4 µM (active); in test [5], 21.3 µM (active).

Turning to `O=C(O)C(F)(F)C(F)(F)C(F)(F)C(F)(F)C(F)(F)C(F)(F)C(F)(F)C(F)(F)C(F)(F)C(F)(F)C(F)(F)C(F)(F)F`, the outcome in test [1], in test [3], in test [4] and in test [5] was inactive.

For the compound `FC(F)(F)C(F)(F)C(F)(F)C(F)(F)C(F)(F)C(F)(F)CCS`, the result in test [1], in test [3], in test [4] and in test [5] was inactive.

As for `O=C(O)C(F)(F)C(F)(F)C(F)(F)C(F)(F)F`, the outcome in test [1], in test [2], in test [3], in test [4] and in test [5] was inactive.

For the compound `O=C(O)C(F)(F)C(F)(F)C(F)(F)C(F)(F)C(F)(F)C(F)(F)C(F)(F)C(F)(F)C(F)(F)C(F)(F)C(F)(F)C(F)(F)C(F)(F)F`, the call in test [1], in test [3], in test [4] and in test [5] was inactive.

With `FC(F)(F)C(F)(F)C(F)(F)C(F)(F)C(F)(F)C(F)(F)C(F)(F)C(F)(F)CCS`, the call in test [1], in test [3], in test [4] and in test [5] was inactive.
